Screens as filed in PubChem.
Pf growth 48h – P. falciparum growth inhibition at 48 hours (one generation); 5.9% of 310,000 active; Potency, µM (top dose mostly 28.7 µM), inactives show top-dose activity change, negative = inhibition, most hits filed as inhibitors; P. falciparum luciferase growth in erythrocytes, 48 h; further: potency means the concentration at half of the fitted maximal effect; on the % scale 0 is the no-effect control and ±100 the full control effect
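Luciferase-expressing parasites in RBCs, 2% Hct / 0.1% parasitemia final; RPMI 1640 + 0.5% Albumax; 37 C, 5% CO2, one generation; luminescence read-out, lower signal = inhibition.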
Cycloheximide cs – affects cycloheximide protein synthesis inhibition readout, counter-screen | cell reporter, cycloheximide protein synthesis inhibition counterscreen | 12% of 300,000 active | max response, %; in the data active means max response mostly above about 13%, no sharp cut-off; inactive means mostly below about 14%; further: read at 38.3 µM for the half of the compounds with a filed dose; 0% is about no effect
Pf growth 96h – P. falciparum growth inhibition at 96 hour, primary screen for plastid delayed-death inhibitors; P. falciparum luciferase reporter growth, 96 h; 6.9% of 320,000 active; Potency, µM (series often up to 28.7 µM), for inactives: top-dose activity change, negative = inhibition, usual class: inhibitors; further: potency means the concentration at half of the fitted maximal effect; on the % scale 0 is the no-effect control and ±100 the full control effect
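Parasite growth measured via integrated firefly luciferase reporter in P. falciparum. Infected erythrocytes at 2% hematocrit, 0.05% parasitemia final were treated 96 hours at 37 C under 5% CO2, and luminescence was read.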
Shiga inhibitor – inhibitors of Shiga toxin in Vero cells; Vero cells, Shiga toxin protein synthesis inhibition reporter; inhibition, % at 38.7 µM; 9.2% of 290,000 active; AID 2315; in the data active means inhibition mostly above about 28%, no sharp cut-off; inactive means mostly below about 43%; further: 0% is about no effect
Sm TGR block – blocks Schistosoma mansoni thioredoxin glutathione reductase. AID 485364. 3% of 360,000 active. Q962Y6. purified TGR, DTNB reduction, TNB absorbance 405 nm. Potency, µM (doses to about 114 µM), without a hit: at the top dose activity change, negative = inhibition, hits mostly inhibitors; further: potency means the concentration at half of the fitted maximal effect; on the % scale 0 is the no-effect control and ±100 the full control effect; nearly all actives have a fitted effect of over 60% in size
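Kinetic colorimetric format: TGR-catalysed, NADPH-driven DTNB reduction monitored via TNB absorbance. Enzyme dispensed at 20 nM; compound exposure 15 min at room temperature before reaction start.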
NS1 function inh – inhibitors of influenza NS1 protein function | Potency, µM (top dose mostly 46.1 µM), for the others: at the highest dose activity, positive = more growth | 0.4% of 270,000 active | AID 2326; calls by dose curve; further: potency means the concentration at half of the fitted maximal effect; actives are rising curves; nearly all actives have a fitted effect of over 50% in size
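S. cerevisiae expressing influenza A NS1, grown in glucose, washed, then diluted 1:100 into pH 6.0 -URA galactose medium with 23 nl compound. Growth recovery read as OD600; NS1-free strain serves as control.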
The depositor's hits bear a star; ? = inconclusive; / = no result shown; + = active, no number; [ ] = dose if it differs, or a comment. Only some compounds are listed: those with a hit (about 21% of all), similar ones and a draw of the others. Unless noted, the call rests on the fitted dose curve; in most records, active means well fitted curve in the direction sought with a large enough effect; inconclusive means small, poorly fitted or top-dose-only effect, or another doubt; inactive means no such curve, though single readings can be large; an effect the other way counts as inactive or inconclusive.

SMILES	Pf growth 48h	Cycloheximide cs	Pf growth 96h	Shiga inhibitor	Sm TGR block	NS1 function inh
COc1cc(C(=O)NNC(=S)NC(=O)/C=C/c2ccccc2)cc(OC)c1OC	?	7.3	-25.2%	8.8	5.8%	5.8%
Cn1cc(C(=O)c2ccc(Cl)cc2Cl)cc1C(=O)N/N=C(\N)COc1ccc(Cl)cc1	0.0%	-2.4	9.28µM*	-8.3	-0.5%	1.0%
NS(=O)(=O)c1ccc2nc(NC(=O)c3ccc(Br)o3)sc2c1	112.3%	23.8*	10.4µM*	49.9*	-0.2%	/
CCOc1ccccc1/C=C(\C#N)C(N)=O	/	/	/	/	/	2.8%
COc1ccc(CC(=O)Nc2ccc(F)c(Cl)c2)cc1S(=O)(=O)N1CCOCC1	6.57µM*	/	?	/	0.2%	/
O=C(Nc1ncccc1O)c1ccc(Oc2ccccc2)cc1	-26.7%	52.4*	-24.4%	70.7*	-15.5%	-100.5%
CCN(Cc1ccccc1)C(=O)c1sc2nc3n(c(=O)c2c1C)CCCC3	/	/	/	/	-20.2%	/
COc1ccccc1NS(=O)(=O)c1ccc(C(=O)Nc2ncccc2O)cc1	4.65µM*	/	?	/	-25.1%	/
Cc1ccccc1NC(=O)Nc1cc(-c2ccccc2)nn1C	42.4%	36.0*	68.3%	82.1*	0.1%	1.5%
Cc1cc(NC(=O)C(C)SCC(=O)Nc2ccc(Br)cc2Br)no1 (centres undefined)	?	/	-1.0%	/	-12.6%	/
CCN1CCC(N(Cc2ccc3c(c2)OCO3)C(=O)Nc2cc(Cl)ccc2C(=O)OC)CC1	/	/	/	/	3.9%	/
CN(C)c1ccc(-c2noc(C3CCN(S(=O)(=O)c4ccc(C(=O)O)cc4)CC3)n2)cc1	/	/	/	/	/	-8.9%
CN(Cc1ccccc1)C(=O)CCC(=O)N(C)Cc1ccccc1	81.4%	32.4*	/	113.3*	0.0%	-12.2%
CCC[n+]1cn(/C(C(=S)Nc2cccc(Cl)c2C)=C(/[O-])c2ccc(OC)c(OC)c2)c2ccccc21	?	-3.0	?	-3.2	-4.3%	/
Cc1csc(NC(=O)c2cccc(S(=O)(=O)N3CCN(C)CC3)c2)n1	-5.3%	5.5	3.8%	21.1	-0.7%	/
O=C(Cc1cccs1)OCC(=O)c1ccco1	15.1%	-1.6	31.1%	19.7	25.1µM*	10.0%
COc1ccc(N=Cc2c(O)c3ccccc3oc2=O)cc1	11.5%	32.4*	37.9%	60.6*	-4.4%	1.7%
CN(C)S(=O)(=O)c1ccc(N2CCCC2)c(C(=O)Nc2nc3ccc(F)cc3s2)c1	11.0%	13.9*	6.1%	36.5*	2.6%	19.9%
COc1ccc(OC)c(S(=O)(=O)N/N=C(/C)c2ccc3c(c2)OCO3)c1	26.3%	1.6	3.6%	-3.4	-12.5%	-4.6%
Cn1cc(/C=C/C(=O)c2ccccc2)c2ccccc21	-4.2%	40.6*	34.7%	73.8*	-18.5%	-8.6%
NCCCC[C@H](NC(=O)[C@H](CCCN=C(N)N)NC(=O)[C@H](CO)NC(=O)[C@H](CCCN=C(N)N)NC(=O)[C@@H](N)Cc1ccc(O)cc1)C(=O)N[C@@H](Cc1ccc(O)cc1)C(=O)N[C@@H](CO)C(=O)N[C@@H](CO)C(=O)N[C@@H](Cc1c[nH]c2ccccc12)C(=O)N[C@@H](Cc1ccc(O)cc1)C(=O)O	/	-0.8	/	-6.2	/	/
COc1ccccc1NC(=O)CC1Nc2ccccc2NC1=O (centres undefined)	3.7µM*	3.9	/	18.6	-32.5%	15.6%
Cc1ccc(C(=O)NC2CCCCCC2)o1	17.2%	20.5*	/	39.8*	0.1%	-0.6%
Cc1cc(C)n(-c2nc(C)nc(NCc3ccccc3)n2)n1	0.0%	3.9	47.2%	38.6	-1.3%	-43.1%
NC(=O)c1cccc2ccccc12	10.7%	-2.9	31.5%	-5.3	-6.8%	2.8%
SMILES	Pf growth 48h	Cycloheximide cs	Pf growth 96h	Shiga inhibitor	Sm TGR block	NS1 function inh
CCOC(=O)c1nn(-c2ccc(C)cc2)cc1C(=O)c1ccccc1	/	68.4*	16.3%	113.1*	-7.9%	-4.0%
CCC(=Nc1ccccc1OC)C1=C(O)CC(c2ccccc2)CC1=O (centres undefined)	-23.4%	-9.5	0.415µM*	21.3	9.2%	/
CC(Sc1ccccc1)C(=O)NNC(=O)c1ccncc1 (centres undefined)	0.3%	/	25.4%	/	-0.7%	/
COc1ccc(-c2noc(COc3cc(C)c(Br)c(C)c3)n2)cc1OC	/	/	/	/	6.7%	/
CC(=O)Nc1ccc(NC(=O)C(C)OC(=O)c2cc(S(=O)(=O)N3CCOCC3)ccc2Cl)cc1 (centres undefined)	6.3%	/	13.4%	/	1.9%	/
CCc1ccc(N(CC)C(=O)c2sc3nc4n(c(=O)c3c2C)CCCC4)cc1	/	/	/	/	10µM*	/
Cc1ccc(C)n1-c1ccccc1N1CCCCC1	?	0.8	?	-5.0	?	/
Cc1ccc(NC(=O)c2cccnc2)cc1S(=O)(=O)N(C)C	-28.9%	11.7	8.8%	22.6	-8.8%	/
COc1ccc(CCNC(=O)c2cc(S(=O)(=O)N3CCCCC3)c[nH]2)cc1OC	-8.2%	-3.6	-2.8%	-2.5	-14.2%	-4.8%
O=C(CSc1nc2ccccc2n1Cc1cccc(F)c1)NCc1ccccc1	/	/	/	/	3.7%	/
CCC(=O)N1CCc2cc(Br)cc(S(=O)(=O)CCC(=O)NCc3ccc(C)cc3)c21	/	/	/	/	-3.8%	/
O=C(Nc1nc2c(F)cc(F)cc2s1)C1CC(=O)N(Cc2ccco2)C1 (centres undefined)	1.4%	23.9*	4.7%	47.1	5.01µM*	-1.3%
O=C1NC(=O)N(Cc2ccco2)C(=O)/C1=C\c1cccn1CCOc1ccc(Cl)cc1	-1.7%	-3.8	-27.5%	-10.5	?	4.8%
CN(C)c1ccc(C(=S)NCc2ccco2)cc1	168.0%	84.7*	24.8%	+	-15.0%	-63.4%
CCCCCc1cc(=O)oc2c(C(CCN3CCCC3)c3ccc(N(C)C)cc3)c(OC)cc(OC)c12 (centres undefined)	?	-5.0	9.28µM*	-7.7	-25.3%	-1.1%
CC(Cc1ccccc1)NC(=O)c1cc2ccccc2o1 (centres undefined)	-23.3%	58.6*	-2.3%	141.0*	-3.0%	-10.3%
CC1(C)CC(=O)C2=C(C1)N(c1cccc(O)c1)C1=C(C2)C(=O)CC(C)(C)C1	?	10.7	?	-17.6	31.6µM*	0.3%
Cc1cccc(N2CCn3c2nc2c3c(=O)n(CCCc3ccccc3)c(=O)n2C)c1	/	/	/	/	-16.0%	/
CC(=O)NCCOC(=O)Nc1sc(=S)n(C)c1C	9.6%	-3.8	30.7%	7.2	0.0%	-8.3%
CCN1C(=O)c2cccc3c(S(=O)(=O)N(C(=O)c4cccnc4)c4ccc(OC)cc4)ccc1c23	?	0.9	?	-3.0	0.9%	7.6%
C=CCNc1ncnc2c1[nH]c1ccc(Cl)cc12	?	36.8*	/	81.5*	-19.8%	-54.4%
COc1cc(/C=C2/C(=N)N3C(SC)=NSC3=NC2=O)ccc1OC(=O)c1ccco1	12.7%	29.1*	?	84.0	-2.2%	-0.5%
O=C(N/N=C1/CC2C=CCC12)c1ccco1 (centres undefined)	17.7%	72.4*	61.2%	81.0*	5.2%	6.7%
c1ccc2sc(SCSc3nc4ccccc4s3)nc2c1	1.8%	11.2	2.4%	29.0	3.7%	-4.9%
Cc1cccc(CN2C(=O)c3ccccc3Sc3ccc(C(=O)NCc4cccs4)cc32)c1	/	/	/	/	9.8%	/
